17 compounds from ChEMBL document CHEMBL2218924, “A broad activity screen in support of a chemogenomic map for kinase signalling research and drug discovery” (Biochem J, 2013) can be followed below.

For test [1], the target named is Vascular endothelial growth factor receptor 3 (Homo sapiens) (UniProt P35916). Particulars: at 10 µM.
Test [2] deals with Macrophage colony-stimulating factor 1 receptor (Homo sapiens) (UniProt P07333). Particulars: at 1 µM.
For test [3] the target is unchanged. The following applies: at 10 µM.
Test [4] addresses Tyrosine-protein kinase Fyn (Homo sapiens) (UniProt P06241). Particulars: at 1 µM.
The target is the same in test [5]. Particulars: at 10 µM.
Test [6] deals with T1, Mitogen-activated protein kinase kinase kinase kinase 2 (Homo sapiens) (UniProt Q12851).
T1 sequence (whole entry): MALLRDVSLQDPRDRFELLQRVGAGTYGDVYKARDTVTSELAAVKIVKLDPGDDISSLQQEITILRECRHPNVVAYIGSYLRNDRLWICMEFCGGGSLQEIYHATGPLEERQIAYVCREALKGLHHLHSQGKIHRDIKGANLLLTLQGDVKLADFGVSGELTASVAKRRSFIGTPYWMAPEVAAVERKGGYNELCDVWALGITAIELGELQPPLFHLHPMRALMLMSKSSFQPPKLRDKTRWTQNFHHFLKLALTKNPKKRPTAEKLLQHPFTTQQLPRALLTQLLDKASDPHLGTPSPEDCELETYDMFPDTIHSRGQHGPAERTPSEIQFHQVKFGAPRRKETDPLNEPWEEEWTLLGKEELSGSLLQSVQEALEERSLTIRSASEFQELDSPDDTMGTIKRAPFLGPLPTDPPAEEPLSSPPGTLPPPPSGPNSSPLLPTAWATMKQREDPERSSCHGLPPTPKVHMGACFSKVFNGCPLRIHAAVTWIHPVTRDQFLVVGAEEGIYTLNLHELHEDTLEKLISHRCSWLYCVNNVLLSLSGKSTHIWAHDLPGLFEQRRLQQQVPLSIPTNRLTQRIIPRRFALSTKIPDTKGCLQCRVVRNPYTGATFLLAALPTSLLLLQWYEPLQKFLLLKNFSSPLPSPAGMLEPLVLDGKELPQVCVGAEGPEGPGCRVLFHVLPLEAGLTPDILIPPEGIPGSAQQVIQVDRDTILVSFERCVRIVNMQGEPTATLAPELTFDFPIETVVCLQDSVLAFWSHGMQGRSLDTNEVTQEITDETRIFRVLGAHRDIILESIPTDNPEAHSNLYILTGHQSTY
Particulars: at 1 µM.

The target of test [7] is T1, Mitogen-activated protein kinase kinase kinase kinase 2 (Homo sapiens). The following applies: at 10 µM.
In test [8] the target is G protein-coupled receptor kinase 5 (Homo sapiens) (UniProt P34947). Particulars: at 10 µM.
Chain of G protein-coupled receptor kinase 5 (Homo sapiens) (P34947 whole entry, looked up): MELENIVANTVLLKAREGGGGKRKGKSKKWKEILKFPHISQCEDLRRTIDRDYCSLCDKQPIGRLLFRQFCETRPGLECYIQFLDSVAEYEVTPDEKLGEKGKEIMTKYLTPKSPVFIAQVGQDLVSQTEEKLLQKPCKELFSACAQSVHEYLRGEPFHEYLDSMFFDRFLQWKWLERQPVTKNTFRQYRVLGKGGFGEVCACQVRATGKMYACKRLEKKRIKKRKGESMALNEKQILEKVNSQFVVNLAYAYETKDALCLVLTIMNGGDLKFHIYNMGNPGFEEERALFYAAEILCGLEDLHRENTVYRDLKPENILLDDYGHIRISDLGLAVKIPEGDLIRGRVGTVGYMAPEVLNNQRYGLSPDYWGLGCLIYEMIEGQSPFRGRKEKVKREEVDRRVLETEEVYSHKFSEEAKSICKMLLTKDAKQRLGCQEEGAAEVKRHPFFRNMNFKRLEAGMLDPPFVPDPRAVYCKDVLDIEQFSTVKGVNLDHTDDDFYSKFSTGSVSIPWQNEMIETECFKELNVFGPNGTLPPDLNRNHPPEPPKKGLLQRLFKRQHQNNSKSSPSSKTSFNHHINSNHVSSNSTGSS
In test [9] the target is G protein-coupled receptor kinase 6 (Homo sapiens) (UniProt P43250). Particulars: at 10 µM.
Chain of G protein-coupled receptor kinase 6 (Homo sapiens) (P43250 whole entry, looked up): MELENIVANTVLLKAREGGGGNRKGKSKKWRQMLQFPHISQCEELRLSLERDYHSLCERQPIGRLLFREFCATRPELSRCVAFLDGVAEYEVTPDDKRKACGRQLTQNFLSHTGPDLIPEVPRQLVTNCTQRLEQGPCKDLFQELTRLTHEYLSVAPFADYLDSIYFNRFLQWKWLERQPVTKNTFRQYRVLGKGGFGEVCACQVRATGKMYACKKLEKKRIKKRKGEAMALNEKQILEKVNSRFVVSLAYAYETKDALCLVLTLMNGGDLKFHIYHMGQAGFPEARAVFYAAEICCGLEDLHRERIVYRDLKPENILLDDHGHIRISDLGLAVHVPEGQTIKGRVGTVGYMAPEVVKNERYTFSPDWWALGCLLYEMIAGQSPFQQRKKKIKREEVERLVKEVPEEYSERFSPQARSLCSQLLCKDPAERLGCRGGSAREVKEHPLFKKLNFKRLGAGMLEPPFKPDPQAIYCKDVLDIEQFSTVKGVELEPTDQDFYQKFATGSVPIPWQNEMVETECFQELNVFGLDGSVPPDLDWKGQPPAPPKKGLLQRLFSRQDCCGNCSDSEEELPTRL
Test [10] deals with T2, Rhodopsin kinase GRK7 (Homo sapiens) (UniProt Q8WTQ7).
T2 sequence (whole entry): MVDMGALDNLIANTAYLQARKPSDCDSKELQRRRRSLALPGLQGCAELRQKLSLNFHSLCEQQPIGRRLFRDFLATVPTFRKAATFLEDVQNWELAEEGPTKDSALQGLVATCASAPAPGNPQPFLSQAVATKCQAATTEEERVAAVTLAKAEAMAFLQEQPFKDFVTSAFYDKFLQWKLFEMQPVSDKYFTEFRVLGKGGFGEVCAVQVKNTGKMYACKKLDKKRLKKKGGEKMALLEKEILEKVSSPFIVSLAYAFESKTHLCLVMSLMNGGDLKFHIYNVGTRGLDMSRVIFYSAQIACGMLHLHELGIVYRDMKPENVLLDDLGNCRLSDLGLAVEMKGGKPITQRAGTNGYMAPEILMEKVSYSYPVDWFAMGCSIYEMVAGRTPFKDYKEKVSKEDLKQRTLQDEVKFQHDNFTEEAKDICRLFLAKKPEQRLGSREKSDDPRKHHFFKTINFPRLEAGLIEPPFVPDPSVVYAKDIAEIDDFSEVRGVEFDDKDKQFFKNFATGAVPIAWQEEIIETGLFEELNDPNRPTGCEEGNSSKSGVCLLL
Particulars: at 1 µM.

Chain of Tyrosine-protein kinase Fyn (Homo sapiens) (P06241 2-537 limits assumed): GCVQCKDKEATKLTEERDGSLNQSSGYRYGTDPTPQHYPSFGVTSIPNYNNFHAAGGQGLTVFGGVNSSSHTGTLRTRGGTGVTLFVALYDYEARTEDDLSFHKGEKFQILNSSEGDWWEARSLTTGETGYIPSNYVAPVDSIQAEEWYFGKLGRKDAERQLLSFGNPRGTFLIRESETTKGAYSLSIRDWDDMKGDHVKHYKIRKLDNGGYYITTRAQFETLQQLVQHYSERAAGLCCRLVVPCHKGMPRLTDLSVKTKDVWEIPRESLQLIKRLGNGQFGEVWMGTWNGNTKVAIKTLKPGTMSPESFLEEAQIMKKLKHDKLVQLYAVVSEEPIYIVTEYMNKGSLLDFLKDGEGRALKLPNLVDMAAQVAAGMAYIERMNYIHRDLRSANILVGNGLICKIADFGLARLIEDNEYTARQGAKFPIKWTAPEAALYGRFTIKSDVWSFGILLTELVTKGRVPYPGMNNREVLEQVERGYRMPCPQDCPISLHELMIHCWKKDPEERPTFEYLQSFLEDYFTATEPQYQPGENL
Chain of Macrophage colony-stimulating factor 1 receptor (Homo sapiens) (P07333 whole entry): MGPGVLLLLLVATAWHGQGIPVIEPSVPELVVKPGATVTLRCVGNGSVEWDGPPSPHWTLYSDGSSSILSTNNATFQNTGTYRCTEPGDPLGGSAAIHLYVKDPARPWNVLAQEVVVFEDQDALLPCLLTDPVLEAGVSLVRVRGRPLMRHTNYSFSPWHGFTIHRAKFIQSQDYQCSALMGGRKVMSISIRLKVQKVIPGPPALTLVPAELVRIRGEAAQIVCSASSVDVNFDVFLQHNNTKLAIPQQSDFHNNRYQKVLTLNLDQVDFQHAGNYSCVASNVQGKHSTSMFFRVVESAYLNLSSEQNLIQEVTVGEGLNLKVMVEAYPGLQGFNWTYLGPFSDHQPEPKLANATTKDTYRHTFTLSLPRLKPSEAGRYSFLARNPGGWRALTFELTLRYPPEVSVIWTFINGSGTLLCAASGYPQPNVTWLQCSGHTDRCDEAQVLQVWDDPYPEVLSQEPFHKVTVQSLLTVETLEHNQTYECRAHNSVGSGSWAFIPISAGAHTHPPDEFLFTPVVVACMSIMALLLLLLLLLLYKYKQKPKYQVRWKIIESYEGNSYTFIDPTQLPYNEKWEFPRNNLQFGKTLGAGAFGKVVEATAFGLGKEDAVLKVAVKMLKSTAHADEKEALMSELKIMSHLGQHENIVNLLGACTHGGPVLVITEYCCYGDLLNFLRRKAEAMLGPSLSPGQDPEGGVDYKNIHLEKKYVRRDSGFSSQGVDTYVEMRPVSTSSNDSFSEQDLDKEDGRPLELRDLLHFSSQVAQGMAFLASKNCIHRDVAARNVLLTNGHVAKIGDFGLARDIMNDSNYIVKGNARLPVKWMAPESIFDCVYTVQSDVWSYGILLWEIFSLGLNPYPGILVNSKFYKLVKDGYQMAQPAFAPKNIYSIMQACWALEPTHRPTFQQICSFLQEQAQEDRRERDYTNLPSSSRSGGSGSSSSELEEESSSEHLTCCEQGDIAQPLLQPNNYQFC
Chain of Vascular endothelial growth factor receptor 3 (Homo sapiens) (P35916 whole entry): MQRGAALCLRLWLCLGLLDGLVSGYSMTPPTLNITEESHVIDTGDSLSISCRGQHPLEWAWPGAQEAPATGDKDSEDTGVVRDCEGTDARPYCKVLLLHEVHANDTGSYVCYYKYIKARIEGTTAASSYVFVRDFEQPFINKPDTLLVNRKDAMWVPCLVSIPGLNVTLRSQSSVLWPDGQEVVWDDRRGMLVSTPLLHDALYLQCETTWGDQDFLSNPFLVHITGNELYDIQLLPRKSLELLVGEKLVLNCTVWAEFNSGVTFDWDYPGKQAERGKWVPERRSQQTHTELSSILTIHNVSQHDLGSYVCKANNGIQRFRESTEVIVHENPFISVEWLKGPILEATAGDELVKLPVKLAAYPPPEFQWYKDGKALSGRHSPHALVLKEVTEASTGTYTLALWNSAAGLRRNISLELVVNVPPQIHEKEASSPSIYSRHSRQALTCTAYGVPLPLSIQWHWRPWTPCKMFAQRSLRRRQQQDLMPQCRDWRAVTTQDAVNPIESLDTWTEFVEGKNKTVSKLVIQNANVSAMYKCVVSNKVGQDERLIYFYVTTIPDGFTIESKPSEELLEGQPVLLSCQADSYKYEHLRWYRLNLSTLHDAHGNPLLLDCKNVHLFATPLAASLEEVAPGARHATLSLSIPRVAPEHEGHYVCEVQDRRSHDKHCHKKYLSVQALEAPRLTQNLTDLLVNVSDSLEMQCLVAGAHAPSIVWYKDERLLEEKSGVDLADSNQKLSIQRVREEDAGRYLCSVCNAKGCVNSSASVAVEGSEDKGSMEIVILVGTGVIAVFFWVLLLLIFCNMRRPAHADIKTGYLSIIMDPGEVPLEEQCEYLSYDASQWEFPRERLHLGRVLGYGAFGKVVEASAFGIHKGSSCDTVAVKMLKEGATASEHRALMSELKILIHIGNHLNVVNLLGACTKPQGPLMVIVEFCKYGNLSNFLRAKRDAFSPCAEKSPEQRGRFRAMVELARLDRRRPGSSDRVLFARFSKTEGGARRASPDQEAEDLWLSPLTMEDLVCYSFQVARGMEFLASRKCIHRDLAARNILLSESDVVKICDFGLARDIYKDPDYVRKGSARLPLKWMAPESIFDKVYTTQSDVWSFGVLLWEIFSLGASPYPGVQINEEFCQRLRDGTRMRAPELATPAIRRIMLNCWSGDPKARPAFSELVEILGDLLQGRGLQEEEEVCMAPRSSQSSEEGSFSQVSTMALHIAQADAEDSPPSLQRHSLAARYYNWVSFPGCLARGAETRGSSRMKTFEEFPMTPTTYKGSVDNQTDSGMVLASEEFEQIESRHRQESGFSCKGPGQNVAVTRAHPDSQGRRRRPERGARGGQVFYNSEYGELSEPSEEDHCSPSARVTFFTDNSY

For `O=[N+]([O-])c1ccc(-c2nc(-c3ccc(F)cc3)c(-c3ccncc3)[nH]2)cc1`, the residual activity in test [1] is 71%; in [2], 81%; in test [3], 54%; in test [4], 82%; in [5], 70%; in test [6], 99%. Further, the residual activity is 91% in [7], 105% in test [8], 94% in test [9] and 108% in [10].
For the compound `Oc1ccc(-c2nc(-c3ccc(F)cc3)c(-c3ccncc3)[nH]2)cc1`, the residual activity in test [1] is 29%; in test [2], 79%; in test [3], 58%; in test [4], 83%; in [5] it was 27%; in test [6], 106%. In addition, the residual activity turned out to be 87% in test [7], 100% in test [8], 97% in [9] and 121% in [10].
As to `O=C1c2ccccc2-[n+]2ccc3c([nH]c4ccccc43)c21`, the residual activity in test [1] came out at 25%; in [2] it was 68%; in test [3] it was 58%; in test [4], 77%; in test [5], 76%; in [6], 75%. Further, the residual activity in test [7] was found to be 73%; in [8], 91%; in test [9] it was 90%; in test [10], 91%.
For the compound `Cc1nc(-c2ccccc2)c(-c2ccncc2)o1`, the residual activity in [1] came out at 0%; in test [2], 90%; in test [3], 86%; in test [4] it was 90%; in test [5], 69%; in test [6], 91%. The residual activity in test [7] came out at 77%; in [8], 107%; in test [9] it was 97%; in test [10] it was 105%.
`O=C(Nc1cccc(Nc2nccc(Nc3cccc(C(F)(F)F)c3)n2)c1)C1CC1`: the residual activity in [1] turned out to be 6%; in test [2], 14%; in test [3], 2%; in [4], 47%; in test [5] it was 7%; in test [6] it was 97%. The residual activity in test [7] worked out at 32%; in test [8] it was 102%; in test [9], 94%; in test [10], 104%.
With `O=C1NC(=O)/C(=C\c2ccc3nccnc3c2)S1`, the residual activity in test [1] turned out to be 70%; in [2], 126%; in test [3], 112%; in test [4], 83%; in [5], 79%; in test [6] it was 75%. The residual activity in test [7] came to 26%; in test [8], 82%; in [9], 79%; in test [10], 87%.
Regarding `O=Nc1c(-c2c(O)[nH]c3ccccc23)[nH]c2ccccc12`, the residual activity is 1% in [1]; 15% in test [2]; 8% in test [3]; 5% in test [4]; 0% in test [5]; 13% in [6]. In addition, the residual activity worked out at 1% in test [7], 58% in [8], 80% in [9] and 73% in [10].
Turning to `COc1cc2ncnc(N3CCN(C(=O)Nc4ccc(Oc5ccccc5)cc4)CC3)c2cc1OC`, the residual activity in test [1] worked out at 7%; in test [2], 7%; in test [3], 2%; in test [4] it was 84%; in test [5] it was 82%; in test [6] it was 80%. In addition, the residual activity worked out at 69% in [7], 93% in [8], 82% in [9] and 80% in [10].
With `Oc1n[nH]c2nnc(-c3c(-c4ccccc4)nn4ccccc34)cc12`, the residual activity is 60% in test [1]; 49% in test [2]; 15% in test [3]; 75% in [4]; 77% in [5]; 82% in [6]. In addition, the residual activity in test [7] amounted to 75%; in test [8] it was 97%; in test [9] it was 85%; in test [10] it was 85%.
In the case of `CO[C@H]1[C@@H](OC)C[C@H](C)[C@@H](OC)C2=CC(=O)C=C(NC(=O)/C(C)=C/C=C/[C@H](OC)[C@@H](OC(N)=O)/C(C)=C/[C@@H]1C)C2=O`, the residual activity was found to be 89% in test [1]; 131% in [2]; 112% in test [3]; 88% in test [4]; 96% in [5]; 92% in test [6]. Further, the residual activity in test [7] was 81%; in [8] it was 102%; in test [9], 89%; in test [10] it was 100%.
Consider `CC(=O)O/N=C1\C(=C2\C(=O)Nc3cc(Br)ccc32)Nc2ccccc21`, for which the residual activity in [1] is 1%; in [2], 33%; in test [3], 16%; in test [4], 1%; in test [5] it was 0%; in [6] it was 67%. Besides, the residual activity in [7] was found to be 23%; in test [8], 94%; in [9] it was 88%; in test [10], 106%.
On to `O=C1Nc2ccccc2/C1=C1/Nc2ccccc2/C1=N\OCCC(O)CO` (stereo not drawn), for which the residual activity was 0% in test [1]; 1% in test [2]; 1% in [3]; -1% in [4]; 2% in [5]; 20% in [6]. Besides, the residual activity in test [7] worked out at 4%; in test [8], 63%; in [9], 72%; in test [10], 60%.
`c1ccc(-c2n[nH]c3c2oc2ccccc23)cc1`: the residual activity came to 1% in test [1]; 6% in [2]; 1% in [3]; 86% in test [4]; 51% in test [5]; 84% in test [6]. Besides, the residual activity in test [7] turned out to be 30%; in test [8] it was 94%; in test [9], 86%; in test [10], 95%.
In the case of `COc1ccc(OC)c2c(=S)c3ccccc3[nH]c12`, the residual activity in test [1] came to 60%; in test [2], 84%; in [3], 62%; in [4], 83%; in [5], 90%; in test [6] it was 90%. Further, the residual activity in [7] was 80%; in test [8], 97%; in [9], 80%; in [10], 84%.
`CCN(CC)CCCCN1c2ccccc2Oc2ccc(Cl)cc21`: the residual activity came out at 102% in [1]; 124% in [2]; 127% in test [3]; 102% in [4]; 108% in test [5]; 109% in test [6]. The residual activity in [7] is 91%; in test [8], 97%; in [9] it was 98%; in test [10] it was 111%.
For the compound `Cc1cc2ncc(-c3ccccc3)nc2cc1C`, the residual activity is 26% in test [1]; 36% in test [2]; 6% in test [3]; 98% in [4]; 27% in test [5]; 98% in test [6]. Besides, the residual activity in test [7] is 90%; in test [8], 102%; in test [9], 101%; in [10] it was 102%.
With `Nc1nc(Nc2ccc(S(N)(=O)=O)cc2)nn1C(=S)Nc1c(F)cccc1F`, the residual activity in test [1] is -1%; in test [2], 5%; in test [3] it was 0%; in test [4] it was 6%; in [5] it was -1%; in test [6], 1%. Besides, the residual activity in test [7] is -1%; in test [8], 30%.
